Assay results published in PubChem BioAssay (NCI).
Compounds without any hit were thinned out: in the full panel of roughly 79,000, 15% have a hit. Calls of active or inactive are those of the source. No stated cut-off is given here; in the data, active means growth inhibition above about 70%; inactive means the rest. Where a SMILES comes first, the peptide text is derived from it. The star is where a group is joined. Cbz = O=C(OCc1ccccc1)*; NHNH2 = NN*

Tests used:
[1] = NCI Yeast Anticancer Drug Screen. Data for the rad50 strain (AID 155);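 further: 0% = growth of vehicle-only cultures of the same strain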; settings: S. cerevisiae rad50 strain growth inhibition, active compounds read high; at 50.0 µM unless noted
Outline: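 Genetically altered yeast (DNA repair pathway); compound treatment; growth inhibition vs vehicle ctrl.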

[2] = NCI Yeast Anticancer Drug Screen. Data for the mec2-1 strain (AID 157); settings: S. cerevisiae mec2-1 strain, active compounds read high; at 50.0 µM unless noted
Outline: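 Mutant yeast (mec2-1) grown with compound; growth inhibition relative to vehicle control reported.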

[3] = NCI Yeast Anticancer Drug Screen. Data for the sgs1 mgt1 strain (AID 161);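 further: 0% = growth of cultures given vehicle only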; settings: S. cerevisiae sgs1 mgt1 strain, active compounds read high; at 50.0 µM unless noted
Outline: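 Yeast cells carrying a defined DNA-repair defect were exposed to test compounds. Growth inhibition was measured relative to vehicle-treated controls.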

[4] = NCI Yeast Anticancer Drug Screen. Data for the cln2 rad14 strain (AID 165);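 further: 0% = growth equal to vehicle treated cultures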; settings: S. cerevisiae cln2 rad14 strain, active compounds read high; at 50.0 µM unless noted
Outline: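 Readout is yeast growth inhibition versus vehicle-treated controls, using a strain with cln2 and rad14 alterations exposed to compound.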

[5] = NCI Yeast Anticancer Drug Screen. Data for the bub3 strain (AID 167); settings: S. cerevisiae bub3 mutant strain, active compounds read high; at 50.0 µM unless noted
Outline: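 Yeast carrying a defined mutation is treated with each compound, and growth is compared with that of vehicle-exposed cells to give inhibition.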

[6] = NCI Yeast Anticancer Drug Screen. Data for the mlh1 rad18 strain (AID 175); settings: S. cerevisiae mlh1 rad18 strain growth inhibition, active compounds read high; at 50.0 µM unless noted
Outline: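 Genetically defined yeast (DNA repair-deficient) exposed to compounds; growth inhibition determined relative to vehicle.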

Measured: growth inhibition

COc1ccc(C2=Nc3c(nc(OC)[nH]c3=O)NC(c3ccccc3)C2)cc1 (stereo not given)
inactive: [1] 12.3% | [2] 10.2% | [3] -10.5% | [4] 7.55% | [5] -8.95% | [6] -21.8%

COc1cc2cnc3c4cc(OCc5ccccc5)ccc4ccc3c2cc1OC
inactive: [1] -10.1% | [2] 3.2% | [3] -1% | [4] 25.3% | [5] 14.2% | [6] -0.25%

COc1ccc(CNC(=O)CC(C)=O)cc1
inactive: [1] -6.7% | [2] -17.5% | [3] 3.35% | [4] 7.25% | [5] 13% | [6] 0.95%

CC1CCCN1c1ccnc2cc(Cl)ccc12 (stereo not given)
inactive: [1] 11.9% | [2] -3.3% | [3] 7.15% | [4] -2.2% | [5] 8.25% | [6] 20.3%

CCN(CC)C(=S)Oc1cc(Cl)c(Cl)cc1Cl
inactive: [1] -5.45% | [2] 3.8% | [3] -5.2% | [4] -2.55% | [5] 18.7% | [6] 21.2%

C#CCSC(=S)NNc1ccccc1
inactive: [1] 33.1% | [2] 29.1% | [3] 33.1% | [4] 6.2% | [5] 60.8% | [6] 24.8%

CCOC(=O)CCC(NC(=O)OCc1ccccc1)C(=O)NC(CCC(=O)OCC)C(=O)NN (stereo not given) (Cbz-Glu(OEt)-Glu(OEt)-NHNH2; configuration not given here)
inactive: [1] 2.65% | [2] 7.75% | [3] 2.5% | [4] 11.8% | [5] 23.2% | [6] 27.3%

c1ccc(CN(Cn2cccn2)Cn2cccn2)nc1
inactive: [1] 7.15% | [2] -9% | [3] 23.1% | [4] 23.9% | [5] -0.4% | [6] 34.8%

CC1(C)OC(=O)N=C1c1ccccc1Cl
inactive: [1] -18.1% | [2] -18.4% | [3] -11.3% | [4] -11.4% | [5] -15.6% | [6] 7.65%

Cc1ccc(C2SC(N)=Nc3c2c(C)nn3C(=O)c2ccc(Cl)cc2)cc1 (stereo not given)
inactive: [1] -36.1% | [2] -42% | [3] -16.4% | [4] -33.5% | [5] -27.6% | [6] -24.9%

CC(Cl)(c1ccccc1)C1OCCO1 (stereo not given)
inactive: [1] 1.75% | [2] 19.9% | [3] 8.1% | [4] -20.9% | [5] -5.9% | [6] -1.5%

O=C(O)CCNCCC(=O)O
inactive: [1] 8.45% | [2] -6.75% | [3] 3.6% | [4] -25.5% | [5] 5.05% | [6] 9.7%

CC1(C)CNC[C@]2(C)OCCCO[C@@]3(C)CNCC(C)(C)NC(=O)[C@](C)(CNCC(C)(C)NC3=O)OCCCO[C@](C)(CNCC(C)(C)NC2=O)C(=O)N1
inactive: [1] -33.2% | [2] -22.2% | [3] -32.1% | [4] 0.5% | [5] -17.1% | [6] -46.2%

Cc1ccc(-c2c(C#N)c(O)n(NS(=O)(=O)c3ccccc3)c(=O)c2C#N)cc1
inactive: [1] 4.45% | [2] 6.4% | [3] -30.4% | [4] 0.8% | [5] -14.3% | [6] -11.7%

c1ccc(N=NC2(c3ccccc3)CC(c3ccccc3)=NN(c3ccccc3)C2NNc2ccccc2)cc1 (stereo not given)
inactive: [1] 53% | [2] 7.8% | [3] 23.8% | [4] 17.7% | [5] 6.75% | [6] 31.7%

O=C(Nc1ccccc1)C12CCC(CC1Br)C2 (stereo not given)
inactive: [1] 4.95% | [2] -9.25% | [3] -9.7% | [4] 7.6% | [5] 1.75% | [6] 14.2%

NC(=S)Cc1ccncc1
inactive: [1] 12.8% | [2] 6.15% | [3] 3.45% | [4] 1.15% | [5] 5.55% | [6] 2.65%

CC(=O)c1oc2cc([N+](=O)[O-])c3ccccc3c2c1C
inactive: [1] 14.7% | [2] -8.55% | [3] 26.3% | [4] 11.6% | [5] -5.35% | [6] 40.1%

CC(=O)c1cccc(N=NN(C)C)c1
inactive: [1] 41% | [2] 36.5% | [3] 58% | [4] 6.35% | [5] 40.2% | [6] 46.8%

CCCCS(=O)/C=C\S(=O)CCCC (stereo not given)
inactive: [1] -7% | [2] 6.3% | [3] 4.75% | [4] -16.2% | [5] 8.55% | [6] 1.6%

NNc1nc(N2CCCCC2)c2[nH]cnc2n1
inactive: [1] 1.1% | [2] -7.65% | [3] -5.6% | [4] 0.1% | [5] 11.8% | [6] 4.95%

Cc1cc(C)c2c(=O)n(-c3ccccc3C)c(=S)n(-c3ccccc3C)c2n1
inactive: [1] 31.4% | [2] 8.35% | [3] 2.25% | [4] 1.95% | [5] -4.1% | [6] 24.7%

CC(C)COC(=O)/C=C/c1ccccc1
inactive: [1] 19.8% | [2] 16.6% | [3] 20.6% | [4] 7.3% | [5] 2.9% | [6] 11.6%

CC(=O)Nc1cccc(Br)c1
inactive: [1] -18.1% | [2] -23.6% | [3] -18.1% | [4] -12.8% | [5] -25.5% | [6] -19.1%

NNc1nc(NCc2ccco2)c2[nH]cnc2n1
inactive: [1] -10% | [2] -7.95% | [3] 1.5% | [4] 2.45% | [5] 2.5% | [6] 12.8%

CC(=O)OCCc1cc2ccccc2oc1=O
inactive: [1] -9.05% | [2] 23.9% | [3] -16.8% | [4] 8.6% | [5] 12.2% | [6] 9.25%

CCCCCOC1OC(=O)C(Cl)=C1Cl (stereo not given)
inactive: [1] 65.3% | [2] 36.7% | [3] 63.2% | [4] 61.7% | [5] 54.8% | [6] 44%

CCOc1ccc(N=Cc2ccc3cc(C)ccc3n2)cc1
inactive: [1] -9.95% | [2] -9.65% | [3] -2.4% | [4] 12.2% | [5] -1.8% | [6] -19.9%

C=CCC(Cc1ccccc1)C(N)=O (stereo not given)
inactive: [1] -21.1% | [2] -51.7% | [3] -14.5% | [4] 10.6% | [5] -22.2% | [6] 14.4%

CCOC(=O)C(Cc1ccccc1)NC(=O)c1ccc(N=NN(C)C)cc1 (stereo not given)
inactive: [1] -19.8% | [2] -31.7% | [3] -37.2% | [4] -8.15% | [5] 6.65% | [6] -29.6%

Cc1ccccc1C(=O)NCC(=O)O
inactive: [1] 10.8% | [2] -28.1% | [3] 8.2% | [4] 3.65% | [5] -4.1% | [6] 12.3%

COC(=O)C(=O)C1CCc2ccc3ccccc3c2C1=O (stereo not given)
inactive: [1] -5.8% | [2] 2.3% | [3] 24.2% | [4] -4.65% | [5] 2.3% | [6] 38.5%

O=C(O)c1ccc(C(=O)NCCCN(CCCCN(CCCNC(=O)c2ccc(C(=O)O)c(O)c2O)C(=O)c2ccc(C(=O)O)c(O)c2O)C(=O)c2ccc(C(=O)O)c(O)c2O)c(O)c1O
inactive: [1] 11.2% | [2] 16.1% | [3] 20.3% | [4] -31.3% | [5] 0.35% | [6] 24.9%

Cc1nc2c(c(=O)[nH]1)C(c1ccccc1)C(C)(C)O2 (stereo not given)
inactive: [1] 3.6% | [2] -23.3% | [3] -3.6% | [4] -4.5% | [5] 6.15% | [6] 6.85%

CC1=CC(=O)CC(C)(C)C1
inactive: [1] 1.45% | [2] 5.95% | [3] -1.7% | [4] 6.4% | [5] 17.1% | [6] 3.45%

NCCNc1ccccc1
inactive: [1] -32.9% | [2] -62% | [3] -42.2% | [4] 6.6% | [5] -20.4% | [6] -22.9%

CCOC(=O)C1=C(O)c2ccccc2C(=O)C1=O
inactive: [1] 7.35% | [2] 3.8% | [3] 21.6% | [4] 11.3% | [5] 13.2% | [6] 8.95%

CO/C(=N\N=C\c1ccc(Cl)cc1Cl)c1ccncc1
inactive: [1] -25.9% | [2] -40.4% | [3] -53% | [4] -23.4% | [5] -27.8% | [6] -54.6%

S=c1nc[nH]c2c1ncn2Cc1ccco1
inactive: [1] 5.85% | [2] -12.9% | [3] -11.3% | [4] 0.55% | [5] -46.2% | [6] 5%

COC1(OC)CC2C(=O)N(Cc3ccccc3)C1CC2S(=O)(=O)c1ccccc1 (stereo not given)
inactive: [1] 6.7% | [2] -2.1% | [3] -16.1% | [4] 22.8% | [5] -2.3% | [6] 11.4%
